Results from PubChem BioAssay (Tox21).
“And” between values parts separate entries of the source, which are not always exact repeats. Identical values can stand only once. Results filed as inconclusive are left out. More than one record can exist for a structure, and the calls need not agree. The source made the active and inactive calls. Calls follow the shape of the full dose curve.

Key:
[1] = target: Acetylcholinesterase (Homo sapiens) (UniProt P22303); assay: Acetylcholinesterase (AChE) small molecule antagonists: colormetric cell-based qHTS assay (AID 1347395); also: nearly all actives have a fitted effect of over 30% in size; also: potency is read from the fitted curve at half-maximal effect
Summary of the method: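 SH-SY5Y cells; cpd 30 min 37 C; + DTNB/acetylthiocholine, 90 min 37 C; colorimetric thiocholine read; qHTS.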

[2] = target: Acetylcholinesterase (Homo sapiens) (UniProt P22303); assay: Acetylcholinesterase (AChE) small molecule antagonists: enzyme-based qHTS assay (AID 1347397); conditions: Potency: AChE enzyme activity inhibition; outcome: AChE enzyme activity inhibition; also: nearly all actives have a fitted effect of over 55% in size
Summary of the method: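 Recombinant human AChE (50 mU/mL) preincubated with compound 30 min at room temperature; acetylthiocholine plus DTNB then added, and thiocholine formation read colorimetrically after 10 min at room temperature. DMSO served as vehicle control.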

[3] = target: Acetylcholinesterase (Homo sapiens) (UniProt P22303); assay: Acetylcholinesterase (AChE) small molecule antagonists: fluorescence cell-based qHTS assay (AID 1347398); conditions: Potency: AChE activity; outcome: AChE activity; also: nearly all actives have a fitted effect of over 50% in size
Summary of the method: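 SH-SY5Y cells (2000/well), attached overnight, incubated with compound 30 min at 37 C. Acetylthiocholine plus Thiolite Green then added for 40 min at room temperature. Thiocholine fluorescence (Ex/Em 490/520 nm) reports cellular AChE activity.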

[4] = target: Acetylcholinesterase (Homo sapiens) (UniProt P22303); assay: Acetylcholinesterase (AChE) small molecule antagonists: enzyme-based qHTS assay with human liver microsomes (AID 1347399); conditions: Potency: qHTS inhibition; outcome: qHTS inhibition; also: nearly all actives have a fitted effect of over 60% in size
Summary of the method: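 Recombinant human AChE (50 mU/mL in the enzyme mix) and human liver microsomes (0.25 mg/mL final) were preincubated with compound and NADPH (0.25 mg/mL final) for 30 min at 37 C. Acetylthiocholine/DTNB was then added; thiocholine was read colorimetrically after 10 min at room temperature.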

Measured: Potency

Sequence of Acetylcholinesterase (Homo sapiens) (P22303 whole entry, looked up): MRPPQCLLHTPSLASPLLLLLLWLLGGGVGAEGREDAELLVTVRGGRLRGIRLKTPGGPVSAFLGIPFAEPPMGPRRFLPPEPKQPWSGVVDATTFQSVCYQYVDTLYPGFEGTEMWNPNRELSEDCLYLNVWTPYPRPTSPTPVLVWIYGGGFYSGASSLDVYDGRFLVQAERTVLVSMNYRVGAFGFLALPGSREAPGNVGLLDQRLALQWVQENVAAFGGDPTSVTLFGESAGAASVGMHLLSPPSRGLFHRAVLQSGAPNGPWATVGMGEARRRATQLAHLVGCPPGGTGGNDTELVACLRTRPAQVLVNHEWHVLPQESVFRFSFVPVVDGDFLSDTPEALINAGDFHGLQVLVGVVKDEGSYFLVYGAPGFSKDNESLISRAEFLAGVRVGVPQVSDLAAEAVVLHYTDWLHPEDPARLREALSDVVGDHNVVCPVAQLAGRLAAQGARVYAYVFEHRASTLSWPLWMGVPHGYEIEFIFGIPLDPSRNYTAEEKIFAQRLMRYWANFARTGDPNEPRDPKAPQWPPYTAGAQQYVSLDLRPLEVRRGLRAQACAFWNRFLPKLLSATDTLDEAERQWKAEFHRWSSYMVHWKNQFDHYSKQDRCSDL

COc1ccccc1Oc1c(NS(=O)(=O)c2ccc(C(C)(C)C)cc2)nc(-c2ncccn2)nc1OCCO
inactive: [1] | [2] | [3] | [4]

COCCOC[C@H](CC1(C(=O)NC2CCC(C(=O)O)CC2)CCCC1)C(=O)Oc1ccc2c(c1)CCC2 (stereo not given in full)
inactive: [1] | [2] | [3] | [4]

CC/C=C\C/C=C\C/C=C\CCCCCCCC(=O)O
inactive: [1] | [2] | [3] | [4]

Cn1c(=O)[nH]c2ncn(C)c2c1=O
inactive: [1] | [2] | [3] | [4]

Oc1ccc(O)cc1
inactive: [1] | [2] | [3] | [4]

c1ccc2n[nH]nc2c1
inactive: [1] | [2] | [3] | [4]

CC(C)(C)c1n[nH]c(=O)n(N)c1=O
inactive: [1] | [2] | [3] | [4]

CC(=O)O[C@@H]1C(=O)O[C@@H]2[C@H]1OC(=O)[C@@H]2OC(C)=O
inactive: [1] | [2] | [3] | [4]

CCCCCCC
inactive: [1] | [2] | [3] | [4]

COc1cc(/C=C/C(=O)O[C@H]2CC[C@]34C[C@]35CC[C@]3(C)[C@@H]([C@H](C)CCC=C(C)C)CC[C@@]3(C)[C@@H]5CC[C@H]4C2(C)C)ccc1O
inactive: [1] | [2] | [3] | [4]

COC(=O)c1c(Cl)c(Cl)c(C(=O)OC)c(Cl)c1Cl
inactive: [1] | [2] | [3] | [4]

Cn1sccc1=O
inactive: [2] | [3] | [4]
inactive and 71 µM (active): [1]

CN1C(C(=O)Nc2ccccn2)=C(O)c2sccc2S1(=O)=O
inactive: [1] | [2] | [3] | [4]

Cc1oc(C)c(C(=O)Nc2ccccc2)c1C
inactive: [1] | [2] | [3] | [4]

Cc1ccc(OC(=O)CC(C)C)cc1
inactive: [1] | [2] | [3] | [4]

CC(C)OC=O
inactive: [1] | [2] | [3] | [4]

O=C(O)c1cccc(C(=O)O)c1
inactive: [1] | [2] | [3] | [4]

CCCCCCCCCCCCCC(=O)OC(C)C
inactive: [1] | [2] | [3] | [4]

CCC(COC(=O)CCS)(COC(=O)CCS)COC(=O)CCS
inactive: [1] | [2] | [3] | [4]

CC/C=C(\C(=O)N[C@@H]1C(=O)N2C(C(=O)OCOC(=O)C(C)(C)C)=C(COC(N)=O)CS[C@H]12)c1csc(N)n1
inactive: [1] | [2] | [3] | [4]

O=C(NO)c1ccccc1
inactive: [1] | [2] | [3] | [4]

CC(C)[C@@H]1CC[C@@H](C)CC1=O
inactive: [1] | [2] | [3] | [4]

CCC(=O)O[C@H]1[C@H](O[C@@H]2[C@@H](C)[C@H](O[C@H]3C[C@@](C)(OC)[C@@H](O)[C@H](C)O3)[C@@H](C)C(=O)O[C@H](CC)[C@@](C)(O)[C@H](O)[C@@H](C)C(=O)[C@H](C)C[C@@]2(C)O)O[C@H](C)C[C@@H]1N(C)C
inactive: [1] | [2] | [3] | [4]

CC(=O)N1C[C@H](O)C[C@H]1C(=O)O
inactive: [1] | [2] | [3] | [4]

COc1ccc(N)c([N+](=O)[O-])c1
inactive: [1] | [2] | [3] | [4]

CC1(C)COCN1
inactive: [1] | [2] | [3] | [4]

CCCC/C=C/CCCCO
inactive: [1] | [2] | [3] | [4]

CC(C)(C)CCCCCCOC(=O)c1ccccc1C(=O)OCCCCCCC(C)(C)C
inactive: [1] | [2] | [3] | [4]

CC1CCC(C(C)(C)S)C(=O)C1 (stereo not given)
inactive: [1] | [2] | [3] | [4]

Nc1ccc(S(=O)(=O)NCc2ccccc2)cc1
inactive: [1] | [2] | [3] | [4]

C=Cc1ccccc1
inactive: [1] | [2] | [3] | [4]

N#CCCN(CCO)CCO
inactive: [1] | [2] | [3] | [4]

N/C(=N\N=C\c1ccc(Cl)cc1)N/N=C/c1ccc(Cl)cc1
inactive: [1] | [2] | [3] | [4]

OCC#CCO
inactive: [1] | [2] | [3] | [4]

O=C(c1ccc(O)c(O)c1)c1ccc(O)cc1O
inactive: [1] | [2] | [3] | [4]

O=C(O)Cc1cc(I)c(Oc2cc(I)c(O)c(I)c2)c(I)c1
inactive: [1] | [2] | [3] | [4]

CC/C=C\C/C=C\C/C=C\CCCCCCCC(=O)OCC
inactive: [1] | [2] | [3] | [4]

C=CC(=O)NCOCCCC
inactive: [1] | [2] | [3] | [4]

c1ccc2c(c1)Oc1ccccc1S2
inactive: [1] | [2] | [3] | [4]

O=[N+]([O-])c1ccc(F)cc1F
inactive: [1] | [2] | [3] | [4]

CCCCNS(=O)(=O)c1ccc(C)cc1
inactive: [1] | [2] | [3] | [4]

ClC(c1ccccc1)(c1ccccc1)c1ccccc1
inactive: [1] | [2] | [3] | [4]

CO[Si](OC)(OC)OC
inactive: [1] | [2] | [3] | [4]

O=C(O)CCCCCCCCCCC(=O)O
inactive: [1] | [2] | [3] | [4]

CCCCCCCCCCCCCC(=O)OCC
inactive: [1] | [2] | [3] | [4]

CC(COCC(C)OC(=O)c1ccccc1)OC(=O)c1ccccc1 (stereo not given)
inactive: [1] | [2] | [3] | [4]

CCOC(=O)CCC(C)=O
inactive: [1] | [2] | [3] | [4]

O=C1c2c(O)cccc2Cc2cccc(O)c21
inactive: [1] | [2] | [3] | [4]

Cc1cc(O)c(Cl)c(C)c1Cl
inactive: [1] | [2] | [3] | [4]

CC(=O)Oc1cccc(O)c1
inactive: [1] | [2] | [3] | [4]

CCCNC(C)(C)COC(=O)c1ccccc1
inactive: [1] | [2] | [3] | [4]

COC(=O)c1ccccc1OC
inactive: [1] | [2] | [3] | [4]

CC(C)(c1cc(Br)c(OCC(Br)CBr)c(Br)c1)c1cc(Br)c(OCC(Br)CBr)c(Br)c1 (stereo not given)
inactive: [1] | [2] | [3] | [4]

O=C(COCCOCCOCC(=O)Nc1c(I)cc(I)c(C(=O)O)c1I)Nc1c(I)cc(I)c(C(=O)O)c1I
inactive: [1] | [2] | [3] | [4]

O=c1[nH]nc(-c2ccc([N+](=O)[O-])o2)o1
inactive: [1] | [2] | [3] | [4]

NC(=O)Cc1cccc(C(=O)c2ccccc2)c1N
inactive: [1] | [2] | [3] | [4]

Cc1cccc2sc(N)nc12
inactive: [1] | [2] | [3] | [4]

CC(=O)O[C@@]12CO[C@@H]1C[C@H](O)[C@@]1(C)C(=O)[C@H](O)C3=C(C)[C@@H](OC(=O)[C@H](O)[C@@H](NC(=O)OC(C)(C)C)c4ccccc4)C[C@@](O)([C@@H](OC(=O)c4ccccc4)[C@H]21)C3(C)C
inactive: [1] | [2] | [3] | [4]

COc1ccc(OC)cc1
inactive: [1] | [2] | [3] | [4]

O=C(Cl)c1ccc([N+](=O)[O-])cc1
inactive: [1] | [2] | [3] | [4]
